# Values joined by “and” are separate entries in the source; they are usually repeats but may differ in a detail not shown here. Equal values may be shown once. About 2,000 (36%) of roughly 5,500 compounds were called active. About 18% were inconclusive and are not listed. This is one part of the list. Unmarked numbers belong to inactive results. Cut-off read from the data, not from the text of the source: active = normalized growth mostly below about 0.91 (no sharp cut-off); inconclusive = no clear call, values can overlap the other calls; inactive = mostly above about 0.92.
# Experiment: chemical genetic growth profiling, strain panel (AID 1159580);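 note: tested at 20 µM; growth read once vehicle control cultures reached saturation at 30 °C; 1 = growth at the plate median or of vehicle wells; lower values mean less growth of the strain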
# Conditions: growth OD
smiles,measurement,setting,value
Cc1ccc(N(CC2=NCCN2)c2cccc(O)c2)cc1,normalized growth,"S. cerevisiae deletion strains, locus YJR075W, strain HOC1, active compounds read low",0.967
same,normalized growth,"S. cerevisiae deletion strains, locus YKL009W, strain mrt4, active compounds read low",0.99
same,normalized growth,"S. cerevisiae deletion strains, locus YKL068W, active compounds read low",1
same,normalized growth,"S. cerevisiae deletion strains, locus YKL085W, strain MDH1 (second series), active compounds read low",1.03
same,normalized growth,"S. cerevisiae deletion strains, locus YKL085W, strain MDH1, active compounds read low",1.03
same,normalized growth,"S. cerevisiae deletion strains, locus YKL160W, strain elf1, active compounds read low",1.01
same,normalized growth,"S. cerevisiae deletion strains, locus YKL190W, strain CNB1, active compounds read low",1.01
same,normalized growth,"S. cerevisiae deletion strains, locus YKR001C, strain vps1, active compounds read low",1.01
same,normalized growth,"S. cerevisiae deletion strains, locus YKR026C, strain gcn3, active compounds read low",1.03
same,normalized growth,"S. cerevisiae deletion strains, locus YKR091W, strain srl3, active compounds read low",1
same,normalized growth,"S. cerevisiae deletion strains, locus YLL001W, strain dnm1, active compounds read low",1
same,normalized growth,"S. cerevisiae deletion strains, locus YLL026W, active compounds read low",1.02
same,normalized growth,"S. cerevisiae deletion strains, locus YLL041C, strain sdh2, active compounds read low",1.01
same,normalized growth,"S. cerevisiae deletion strains, locus YLR027C, strain aat2, active compounds read low",1.01
same,normalized growth,"S. cerevisiae deletion strains, locus YLR039C, strain RIC1, active compounds read low",1.06
same,normalized growth,"S. cerevisiae deletion strains, locus YLR058C, strain SHM2, active compounds read low",1.01
same,normalized growth,"S. cerevisiae deletion strains, locus YLR102C, strain apc9, active compounds read low",1.01
same,normalized growth,"S. cerevisiae deletion strains, locus YLR113W, strain HOG1, active compounds read low",1.04
same,normalized growth,"S. cerevisiae deletion strains, locus YLR221C, strain rsa3, active compounds read low",0.998
same,normalized growth,"S. cerevisiae deletion strains, locus YLR258W, strain gsy2, active compounds read low",1
same,normalized growth,"S. cerevisiae deletion strains, locus YLR262C, strain YPT6 (second series), active compounds read low",1.02
same,normalized growth,"S. cerevisiae deletion strains, locus YLR262C, strain YPT6, active compounds read low",1.02
same,normalized growth,"S. cerevisiae deletion strains, locus YLR268W, strain sec22, active compounds read low",0.947
same,normalized growth,"S. cerevisiae deletion strains, locus YLR320W, strain mms22, active compounds read low",0.987
same,normalized growth,"S. cerevisiae deletion strains, locus YLR330W, strain CHS5, active compounds read low",1.01
same,normalized growth,"S. cerevisiae deletion strains, locus YLR342W, strain FKS1 (second series), active compounds read low",1.04
same,normalized growth,"S. cerevisiae deletion strains, locus YLR342W, strain FKS1, active compounds read low",1.02
same,normalized growth,"S. cerevisiae deletion strains, locus YLR357W, strain rsc2, active compounds read low",1.02
same,normalized growth,"S. cerevisiae deletion strains, locus YLR370C, strain arc18, active compounds read low",1.01
same,normalized growth,"S. cerevisiae deletion strains, locus YLR371W, strain rom2, active compounds read low",1.01
same,normalized growth,"S. cerevisiae deletion strains, locus YLR384C, strain iki3, active compounds read low",1.02
same,normalized growth,"S. cerevisiae deletion strains, locus YLR418C, strain cdc73, active compounds read low",0.955
same,normalized growth,"S. cerevisiae deletion strains, locus YML016C, strain PPZ1, active compounds read low",1.01
same,normalized growth,"S. cerevisiae deletion strains, locus YML032C, strain rad52, active compounds read low",0.819 (active)
same,normalized growth,"S. cerevisiae deletion strains, locus YML120C, strain ndi1, active compounds read low",0.999
same,normalized growth,"S. cerevisiae deletion strains, locus YML124C, strain tub3, active compounds read low",1.02
same,normalized growth,"S. cerevisiae deletion strains, locus YMR058W, strain fet3, active compounds read low",1.02
same,normalized growth,"S. cerevisiae deletion strains, locus YMR078C, strain ctf18, active compounds read low",1
same,normalized growth,"S. cerevisiae deletion strains, locus YMR125W, strain sto1, active compounds read low",1.04
same,normalized growth,"S. cerevisiae deletion strains, locus YMR129W, active compounds read low",1
same,normalized growth,"S. cerevisiae deletion strains, locus YMR205C, strain PFK2, active compounds read low",1.02
same,normalized growth,"S. cerevisiae deletion strains, locus YMR223W, strain ubp8, active compounds read low",0.973
same,normalized growth,"S. cerevisiae deletion strains, locus YMR231W, strain pep5, active compounds read low",1.02
same,normalized growth,"S. cerevisiae deletion strains, locus YMR263W, strain SAP30, active compounds read low",0.989
same,normalized growth,"S. cerevisiae deletion strains, locus YMR307W, strain GAS1, active compounds read low",0.988 and 0.994
same,normalized growth,"S. cerevisiae deletion strains, locus YNL067W, strain RPL9B, active compounds read low",0.967
same,normalized growth,"S. cerevisiae deletion strains, locus YNL071W, strain lat1, active compounds read low",1.01
same,normalized growth,"S. cerevisiae deletion strains, locus YNL128W, strain TEP1, active compounds read low",0.988
same,normalized growth,"S. cerevisiae deletion strains, locus YNL153C, strain GIM3, active compounds read low",0.983
same,normalized growth,"S. cerevisiae deletion strains, locus YNL175C, strain NOP13, active compounds read low",1.02
same,normalized growth,"S. cerevisiae deletion strains, locus YNL183C, strain NPR1, active compounds read low",0.99
same,normalized growth,"S. cerevisiae deletion strains, locus YNL197C, strain WHI3, active compounds read low",1.03
same,normalized growth,"S. cerevisiae deletion strains, locus YNL209W, strain ssb2, active compounds read low",1.04
same,normalized growth,"S. cerevisiae deletion strains, locus YNL224C, strain SQS1, active compounds read low",1.06
same,normalized growth,"S. cerevisiae deletion strains, locus YNL233W, strain BNI4, active compounds read low",0.966
same,normalized growth,"S. cerevisiae deletion strains, locus YNL248C, strain rpa49, active compounds read low",1.03
same,normalized growth,"S. cerevisiae deletion strains, locus YNL250W, strain rad50, active compounds read low",0.841 (active)
same,normalized growth,"S. cerevisiae deletion strains, locus YNL271C, strain bni1, active compounds read low",0.998
same,normalized growth,"S. cerevisiae deletion strains, locus YNL298W, strain CLA4, active compounds read low",0.899 (active)
same,normalized growth,"S. cerevisiae deletion strains, locus YNL307C, strain MCK1, active compounds read low",0.969
same,normalized growth,"S. cerevisiae deletion strains, locus YNL322C, strain KRE1 (second series), active compounds read low",1.01
same,normalized growth,"S. cerevisiae deletion strains, locus YNL322C, strain KRE1, active compounds read low",1 and 0.995
same,normalized growth,"S. cerevisiae deletion strains, locus YNR049C, strain mso1, active compounds read low",1.02
same,normalized growth,"S. cerevisiae deletion strains, locus YNR052C, strain pop2, active compounds read low",0.998
same,normalized growth,"S. cerevisiae deletion strains, locus YOL006C, strain TOP1, active compounds read low",0.967
same,normalized growth,"S. cerevisiae deletion strains, locus YOL012C, strain htz1",1.24
same,normalized growth,"S. cerevisiae deletion strains, locus YOL147C, strain pex11, active compounds read low",1.01
same,normalized growth,"S. cerevisiae deletion strains, locus YOR001W, strain rrp6, active compounds read low",0.993
same,normalized growth,"S. cerevisiae deletion strains, locus YOR061W, strain CKA2, active compounds read low",1.02
same,normalized growth,"S. cerevisiae deletion strains, locus YOR069W, strain VPS5, active compounds read low",1.06
same,normalized growth,"S. cerevisiae deletion strains, locus YOR070C, strain gyp1, active compounds read low",1
same,normalized growth,"S. cerevisiae deletion strains, locus YOR080W, strain dia2, active compounds read low",1.04
same,normalized growth,"S. cerevisiae deletion strains, locus YOR083W, strain WHI5 (second series), active compounds read low",1.03
same,normalized growth,"S. cerevisiae deletion strains, locus YOR083W, strain WHI5, active compounds read low",0.969
same,normalized growth,"S. cerevisiae deletion strains, locus YOR106W, strain vam3, active compounds read low",1.03
same,normalized growth,"S. cerevisiae deletion strains, locus YOR136W, strain idh2, active compounds read low",1.01
same,normalized growth,"S. cerevisiae deletion strains, locus YOR144C, strain elg1, active compounds read low",1.01
same,normalized growth,"S. cerevisiae deletion strains, locus YOR184W, strain ser1, active compounds read low",0.975
same,normalized growth,"S. cerevisiae deletion strains, locus YOR231W, strain MKK1, active compounds read low",1.02
same,normalized growth,"S. cerevisiae deletion strains, locus YOR265W, strain rbl2, active compounds read low",1
same,normalized growth,"S. cerevisiae deletion strains, locus YOR270C, strain vph1, active compounds read low",1.06
same,normalized growth,"S. cerevisiae deletion strains, locus YOR290C, strain snf2, active compounds read low",1.02
same,normalized growth,"S. cerevisiae deletion strains, locus YOR316C, strain cot1, active compounds read low",1.01
same,normalized growth,"S. cerevisiae deletion strains, locus YPL051W, strain arl3, active compounds read low",1
same,normalized growth,"S. cerevisiae deletion strains, locus YPL055C, strain LGE1, active compounds read low",0.908
same,normalized growth,"S. cerevisiae deletion strains, locus YPL078C, strain atp4, active compounds read low",1.02
same,normalized growth,"S. cerevisiae deletion strains, locus YPL106C, strain sse1, active compounds read low",1.01
same,normalized growth,"S. cerevisiae deletion strains, locus YPL240C, strain hsp82, active compounds read low",1
same,normalized growth,"S. cerevisiae deletion strains, locus YPL241C, strain CIN2, active compounds read low",1.04 and 1.01
same,normalized growth,"S. cerevisiae deletion strains, locus YPL256C, strain CLN2, active compounds read low",1.05
same,normalized growth,"S. cerevisiae deletion strains, locus YPR119W, strain clb2, active compounds read low",1
same,normalized growth,"S. cerevisiae deletion strains, locus YPR141C, strain kar3, active compounds read low",1
same,normalized growth,"S. cerevisiae deletion strains, locus YPR163C, strain tif3, active compounds read low",0.991
same,normalized growth,"S. cerevisiae deletion strains, locus YPR167C, strain met16, active compounds read low",1.01
same,normalized growth,"S. cerevisiae deletion strains, strain wtn01, active compounds read low",0.977
same,normalized growth,"S. cerevisiae strains, strain wild type, active compounds read low",1
